Screens as filed in PubChem BioAssay.
Many of the other results were omitted from the sample, so hits are more common in it than they were.
HT1080 IDH1KD tx = HT-1080 IDH1 knockdown cell toxicity (counter line); HT-1080 IDH1 knockdown viability, ATP luminescence, 48 h; Potency, µM (series often up to 46.1 µM), hits mostly cytotoxic; 2% of 360,000 active; AID 686971
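% activity derives from luminescence (CellTiter-Glo), normalised to DMSO and no-cell wells. HT-1080-IDH1KD cells, 750/well, had 48 h compound exposure at 37 °C.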
12-LOX inh = ALOX12 (human) lipoxygenase inhibition. P18054. 1.1% of 580,000 active. purified 12hLO, xylenol orange hydroperoxide absorbance. Potency, µM (series often up to 108 µM), hits mostly inhibitors. AID 1671190
Target sequence (P18054 whole entry, looked up): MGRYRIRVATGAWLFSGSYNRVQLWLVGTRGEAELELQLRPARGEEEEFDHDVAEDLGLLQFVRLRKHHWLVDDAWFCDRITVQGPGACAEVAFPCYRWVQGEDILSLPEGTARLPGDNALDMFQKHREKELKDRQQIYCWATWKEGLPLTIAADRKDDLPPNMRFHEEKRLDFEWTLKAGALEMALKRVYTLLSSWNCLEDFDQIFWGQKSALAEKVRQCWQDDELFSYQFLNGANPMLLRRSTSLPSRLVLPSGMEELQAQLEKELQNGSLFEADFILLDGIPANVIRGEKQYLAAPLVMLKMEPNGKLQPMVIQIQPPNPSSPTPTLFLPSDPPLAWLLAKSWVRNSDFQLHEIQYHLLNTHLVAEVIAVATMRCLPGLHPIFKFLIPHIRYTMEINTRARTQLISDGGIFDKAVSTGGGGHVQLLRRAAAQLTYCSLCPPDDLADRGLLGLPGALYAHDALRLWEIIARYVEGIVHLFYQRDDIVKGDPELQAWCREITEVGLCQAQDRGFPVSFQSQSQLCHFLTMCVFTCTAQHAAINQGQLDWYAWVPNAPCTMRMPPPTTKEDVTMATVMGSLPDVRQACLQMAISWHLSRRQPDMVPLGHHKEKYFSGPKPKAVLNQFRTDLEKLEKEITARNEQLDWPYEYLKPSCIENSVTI
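Hydroperoxide product was detected by ferrous iron/xylenol orange as the 573 to 405 nm absorbance ratio. Arachidonic acid at 40 uM (final) was turned over for 30 min at room temperature by 150 nM human 12hLO, pH 7.0 Hepes buffer, after 15 min compound preincubation.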
TDP1 cell CPT = DT40-hTDP1 cell growth loss with CPT | chicken DT40 Tdp1-/-;hTDP1 cells + 20 nM CPT, ATP luminescence, 48 h | Potency, µM (series often up to 46.2 µM), usual class: inhibitors | 12% of 420,000 active; also: nearly all actives have a fitted effect of over 55% in size
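Chicken DT40 Tdp1-/- cells complemented with human TDP1, 400 cells/well, exposed to compounds plus 20 nM camptothecin for at least 48 h at 37 C; viability read as ATP content by CellTiter-Glo luminescence.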
HT1080NT lethal = kills 2HG-producing HT-1080-NT fibrosarcoma cells; 1.6% of 360,000 active; HT-1080-NT fibrosarcoma viability, CellTiter-Glo ATP luminescence, 48 h; Potency, µM (highest dose often 46.1 µM), most hits filed as cytotoxic;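 also: NT is the 2HG producing partner of a matched IDH1 knockdown line; nearly all actives have a fitted effect of over 55% in size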
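Viability of the 2HG-overproducing fibrosarcoma line after 48 hours of compound exposure at 37 degrees C was determined by luminescence with CellTiter-Glo, and concentration-effect curves were then fitted and categorized.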
DT40 TDP1 no CPT = qHTS for Inhibitors of human tyrosyl-DNA phosphodiesterase 1 (TDP1): qHTS in cells in absence of CPT. DT40 Tdp1-/- hTDP1 cells, no CPT, ATP luminescence, 48 h. Potency, µM (titrated, usually from 46.2 µM), actives largely listed as inhibitors. 15% of 420,000 active. AID 686978, 2013; also: nearly all actives have a fitted effect of over 55% in size
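Growth kinetics read by CellTiter-Glo luminescence after ≥48 hr at 37 °C. Cells: DT40 Tdp1-/- stably carrying human TDP1, 400 per well, compound exposure in the absence of CPT (DMSO vehicle).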
IL-1B inflam inh = blocks inflammasome-driven IL-1 beta release. THP-1 LPS/ATP IL-1B secretion, AlphaLISA, 16 h; hits give low values. AID 743279. 4.7% of 360,000 active. activity change, % at 57.5 µM; in the data active = activity change below about -50%; inconclusive = mostly about -30% to -49%
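THP-1 cells pretreated 1 hr with compounds (up to 57.5 uM final), then stimulated with LPS (250 ng/mL final) plus ATP (1.25 mM final); secreted IL-1B measured by AlphaLISA after 16 hr, decreased signal indicating inhibition.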
Each line names hits and unclear results; the compound was inactive in the other large screens. Unless noted, calls follow the shape of the dose curve; as a rule, active = well fitted curve in the direction sought with a large enough effect; inconclusive = small, poorly fitted or top-dose-only effect, or another doubt; inactive = no such curve, though single readings can be large; an effect the other way counts as inactive or inconclusive.

O=[N+]([O-])c1cccc2c(S(=O)(=O)N3CCCCC3)cccc12	DT40 TDP1 no CPT inconclusive
CC(C)(C)c1ccc(CC(=O)N2CCC2(C)C(=O)NCc2cccc3ccccc23)cc1 (stereo not drawn)	HT1080 IDH1KD tx 16µM, TDP1 cell CPT 23µM, HT1080NT lethal inconclusive, DT40 TDP1 no CPT 26µM, IL-1B inflam inh inconclusive
CN(CCCN1CCOCC1)Cc1nc(-c2ccc(Cl)cc2)no1	none (no result: HT1080 IDH1KD tx, TDP1 cell CPT, HT1080NT lethal, DT40 TDP1 no CPT, IL-1B inflam inh)
O=C(COC(=O)c1ccc(-c2ccccc2)cc1)Nc1ccccc1-c1ccccc1	TDP1 cell CPT inconclusive, DT40 TDP1 no CPT 10µM
COc1ccc(Cl)cc1S(=O)(=O)NCCCn1ccnc1	none
Cc1noc(C)c1NC(=O)N(C)C[C@H]1OCCCC[C@@H](C)Oc2ccc(NC(=O)c3ccccc3)cc2C(=O)N([C@H](C)CO)C[C@@H]1C	TDP1 cell CPT inconclusive
COCCNC(=O)c1cccc(OC2CCN(Cc3ccc(Cl)c(F)c3)CC2)c1	TDP1 cell CPT inconclusive, DT40 TDP1 no CPT inconclusive, IL-1B inflam inh -53
C=CCN1C(=O)/C(=C/c2ccsc2)SC1=S	none
O=C1CCN(C(=O)CCc2c[nH]c3ccccc23)CCCC(C(=O)NCc2ccccc2)CCN1 (stereo not drawn)	none (no result: HT1080 IDH1KD tx, TDP1 cell CPT, HT1080NT lethal, DT40 TDP1 no CPT, IL-1B inflam inh)
C/C(=N\NC(=O)c1ccc(NS(=O)(=O)c2cccs2)cc1)c1ccc(Cl)cc1	TDP1 cell CPT inconclusive, DT40 TDP1 no CPT 23.1µM
Cc1ccc(C(=O)N2CCN(c3cc(C(F)(F)F)ncn3)CC2)cc1F	none (no result: HT1080 IDH1KD tx, TDP1 cell CPT, HT1080NT lethal, DT40 TDP1 no CPT, IL-1B inflam inh)
CCN(CC)C(=O)c1sc2c(c1C)c(=O)n(CCc1ccccc1)c(=O)n2Cc1ccc(C)cc1	TDP1 cell CPT 21µM, DT40 TDP1 no CPT inconclusive (no result: HT1080 IDH1KD tx, HT1080NT lethal, IL-1B inflam inh)
C=C(C)Cn1c(N2CCCC2)nc2c1c(=O)n(C)c(=O)n2C	TDP1 cell CPT inconclusive, DT40 TDP1 no CPT inconclusive
CCCCC1=CC2=CC(=O)C(C)(OC(=O)CC)C(=O)C2=CN1C1CCCCC1 (stereo not drawn)	12-LOX inh inconclusive, TDP1 cell CPT inconclusive, DT40 TDP1 no CPT inconclusive
Cc1c(Cl)cccc1N=C(N)N=C(N)N	TDP1 cell CPT inconclusive, DT40 TDP1 no CPT 23.1µM
CCOc1cc(Cl)c(S(=O)(=O)NCCCn2ccnc2)cc1Cl	HT1080 IDH1KD tx inconclusive, TDP1 cell CPT 21µM, DT40 TDP1 no CPT 16µM
CCc1cc2c(=O)c(-c3nc4ccccc4n3C)c(C)oc2cc1OC(C)=O	TDP1 cell CPT inconclusive, DT40 TDP1 no CPT inconclusive
COc1ccc(C)cc1S(=O)(=O)N1CCCC(C(=O)NCc2ccccn2)C1 (stereo not drawn)	none
CC1C[N+](=C2C=C(N3CCOCC3)CC(C)(C)C2)CC(C)O1 (stereo not drawn)	12-LOX inh 28µM
COc1ccc(S(=O)(=O)N2CCCCCC2)cc1C(=O)N1CCN(c2ccccc2O)CC1	TDP1 cell CPT 15µM, DT40 TDP1 no CPT inconclusive
O=C(O)C(c1ccccc1)N1C(=O)/C(=C\c2ccc(-c3ccc(Br)cc3)o2)SC1=S (stereo not drawn)	12-LOX inh 6.31µM
Cc1c(CCC(=O)Nc2nc3ccccc3[nH]2)c(=O)oc2c(C)c(O)ccc12	none (no result: HT1080 IDH1KD tx, TDP1 cell CPT, HT1080NT lethal, DT40 TDP1 no CPT, IL-1B inflam inh)
CN(C)CCNc1nc(-c2ccccc2CO)c2sccc2n1	none
NNC(=S)NC1CC2CC1C1C=CCC21 (stereo not drawn)	TDP1 cell CPT 9.2µM, DT40 TDP1 no CPT inconclusive
CC(O)(c1cccc(F)c1)c1nc(-c2cccc(C(F)(F)F)c2)cs1 (stereo not drawn)	HT1080 IDH1KD tx inconclusive, 12-LOX inh inconclusive, TDP1 cell CPT 29µM, HT1080NT lethal 21µM, DT40 TDP1 no CPT inconclusive
CCc1nc2c(NC(=O)NCCc3ccccc3)cccn2n1	none (no result: HT1080 IDH1KD tx, TDP1 cell CPT, HT1080NT lethal, DT40 TDP1 no CPT, IL-1B inflam inh)
O=C(COC(=O)c1ccc(O)cc1)Nc1ccccc1-c1ccccc1	TDP1 cell CPT inconclusive, DT40 TDP1 no CPT 21µM
CCC(Oc1ccccc1F)C(=O)N1CCC(c2nc3ccccc3s2)CC1 (stereo not drawn)	TDP1 cell CPT inconclusive, DT40 TDP1 no CPT 16.4µM (no result: HT1080 IDH1KD tx, HT1080NT lethal, IL-1B inflam inh)
